Assay [1] is described as follows: qHTS assay to identify aromatase inhibitors - cell viability counter screen (AID 743084).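 Further: cells stimulated with testosterone during compound exposure; nearly all actives have a fitted effect of over 55% in size.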 Further: potency means the concentration at half of the fitted maximal effect. For orientation: Quantitative high-throughput screening tests each substance at several concentrations.
Assay [2] is described as follows: qHTS assay to identify small molecule antagonists of the peroxisome proliferator-activated receptor gamma (PPARg) signaling pathway - cell viability counter screen (AID 743194). Further: nearly all actives have a fitted effect of over 55% in size. Further: potency means the concentration at half of the fitted maximal effect. A digest of the protocol: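 PPARg-UAS-bla HEK293H cells were plated, rested 5 h at 37 C, then treated with compounds plus rosiglitazone (50 nM final) for 17 h at 37 C; viability was then read by CellTiter-Glo luminescence after 30 min at room temperature.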

Assay [3] in a line: qHTS assay for small molecule agonists of the antioxidant response element (ARE) signaling pathway (AID 743202; active means well fitted activation curve with a large enough effect in the signal ratio in the repeat runs, not every such curve was filed as active; the % refers to the signal ratio; further: potency means the concentration at half of the fitted maximal effect). A digest of the protocol: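 Compounds delivered in DMSO to ARE-bla HepG2 cells (2,000 cells/well, pre-incubated 5 h) and left 16 h at 37 C. LiveBLAzer B/G FRET substrate then added for 2 h at RT before fluorescence reading.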
The nature of assay [4]: qHTS assay for small molecule activators of the heat shock response signaling pathway - cell viability counter screen (AID 743209). Further: nearly all actives have a fitted effect of over 50% in size. A digest of the protocol:
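Readout: CellTiter-Glo luminescence, 30 min at room temperature. System: HSE-bla HeLa cells, 1500/well, plated overnight. Treatment: compounds in DMSO, 5 h at 37 C.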

A short description of assay [5]: qHTS assay to identify small molecule that activate the aryl hydrocarbon receptor (AhR) signaling pathway - cell viability counter screen (AID 743086).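 Further: HepG2 liver cells carrying the AhR DRE luciferase reporter; series mostly up to about 70 µM; nearly all actives have a fitted effect of over 45% in size.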 A digest of the protocol: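 HepG2-AhR-luc (HG2L7.5c1) cells, 4000/well, were preincubated 5 h at 37C, exposed to compound in qHTS format for 24 hr at 37C, then given CellTiter-Fluor for 30 min; viability was read as fluorescence in the reporter wells.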

Assay [6] deals with Peroxisome proliferator-activated receptor gamma (Homo sapiens) (UniProt P37231). Kind of assay: qHTS assay to identify small molecule agonists of the peroxisome proliferator-activated receptor gamma (PPARg) signaling pathway (AID 743094; active means well fitted activation curve with a large enough effect in the signal ratio in the repeat runs, not every such curve was filed as active; the % refers to the signal ratio). Put shortly: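 Compounds dissolved in DMSO were added to PPARg UAS-bla HEK293H cells for 17 h at 37C, and reporter expression was quantified by fluorescence intensity after 1 h with LiveBLAzer B/G FRET substrate.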

Assay [7] is described as follows: qHTS assay for small molecule agonists of the antioxidant response element (ARE) signaling pathway - cell viability counter screen (AID 743203; calls by dose curve; further: nearly all actives have a fitted effect of over 55% in size; further: potency means the concentration at half of the fitted maximal effect). Put shortly:
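Following 16 hrs of compound treatment at 37C, HepG2 cells with an ARE-controlled beta-lactamase gene were lysed with CellTiter-Glo. Luminescence was read after 30 min at room temperature.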

The target of assay [8] is Peroxisome proliferator-activated receptor gamma (Homo sapiens) (UniProt P37231). Kind of assay: qHTS assay to identify small molecule antagonists of the peroxisome proliferator-activated receptor gamma (PPARg) signaling pathway (AID 743191; calls by dose curve; further: series mostly up to about 63 µM; nearly all actives have a fitted effect of over 30% in size). A digest of the protocol: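 GeneBLAzer PPARg UAS-bla HEK293H cells carrying a UAS-driven beta-lactamase reporter were plated at 3000 cells/well, preincubated 5 h at 37C, then given compound for 17 h at 37C; LiveBLAzer B/G FRET substrate was read after 1 h at room temperature.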

The nature of assay [9]: qHTS assay for small molecule activators of the heat shock response signaling pathway (AID 743210; active means well fitted activation curve with a large enough effect in the signal ratio in the repeat runs, with a control signal flat, not every such curve was filed as active; the % refers to the signal ratio;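 further: HeLa cells with beta-lactamase reporter driven by heat shock elements; series mostly up to about 63 µM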). A digest of the protocol: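 Reporter gene assay: HeLa cells stably bearing an HSE-bla construct, compound treatment 5 h at 37 C, LiveBLAzer substrate 2.5 h at RT, fluorescence intensity.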
Assay [10] deals with Aryl hydrocarbon receptor (Homo sapiens) (UniProt P35869). Kind of assay: qHTS assay to identify small molecule that activate the aryl hydrocarbon receptor (AhR) signaling pathway (AID 743085).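 Further: HG2L7.5c1 human HepG2 liver cells with stably integrated DRE-driven firefly reporter; series mostly up to about 70 µM; nearly all actives have a fitted effect of over 15% in size.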 Put shortly: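 Luminescence read-out: ONE-Glo reagent, 30 min at room temperature, in HG2L7.5c1 HepG2 reporter cells treated 24 h at 37C. Viability was measured beforehand by CellTiter-Fluor fluorescence after 30 min at 37C.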

Results filed as inconclusive are left out. Unmarked numbers belong to inactive results. Calls of active or inactive are those of the source. Unless noted, the call rests on the fitted dose curve; in most records, active means well fitted curve in the direction sought with a large enough effect in the repeat runs; inconclusive means weak or mixed curves; inactive means no such curve, though single readings can be large; an effect the other way counts as inactive or inconclusive.
On the % scale 0 is the no-effect control and ±100 the full control effect.

Sequence of Peroxisome proliferator-activated receptor gamma (Homo sapiens) (P37231 whole entry, looked up): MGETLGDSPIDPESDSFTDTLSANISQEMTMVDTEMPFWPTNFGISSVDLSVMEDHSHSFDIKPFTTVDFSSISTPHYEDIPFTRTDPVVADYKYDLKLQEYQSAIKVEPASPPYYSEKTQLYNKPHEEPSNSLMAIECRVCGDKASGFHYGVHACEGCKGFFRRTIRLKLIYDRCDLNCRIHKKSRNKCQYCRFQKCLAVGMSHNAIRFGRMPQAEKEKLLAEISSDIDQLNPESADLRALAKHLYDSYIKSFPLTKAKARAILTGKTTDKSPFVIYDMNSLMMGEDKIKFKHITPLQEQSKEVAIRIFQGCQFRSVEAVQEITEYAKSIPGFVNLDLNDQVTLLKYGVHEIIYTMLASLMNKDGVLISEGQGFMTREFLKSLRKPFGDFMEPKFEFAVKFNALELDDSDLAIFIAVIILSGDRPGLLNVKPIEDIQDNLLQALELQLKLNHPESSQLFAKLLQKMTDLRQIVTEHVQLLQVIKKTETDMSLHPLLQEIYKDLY
Sequence of Aryl hydrocarbon receptor (Homo sapiens) (P35869 whole entry, looked up): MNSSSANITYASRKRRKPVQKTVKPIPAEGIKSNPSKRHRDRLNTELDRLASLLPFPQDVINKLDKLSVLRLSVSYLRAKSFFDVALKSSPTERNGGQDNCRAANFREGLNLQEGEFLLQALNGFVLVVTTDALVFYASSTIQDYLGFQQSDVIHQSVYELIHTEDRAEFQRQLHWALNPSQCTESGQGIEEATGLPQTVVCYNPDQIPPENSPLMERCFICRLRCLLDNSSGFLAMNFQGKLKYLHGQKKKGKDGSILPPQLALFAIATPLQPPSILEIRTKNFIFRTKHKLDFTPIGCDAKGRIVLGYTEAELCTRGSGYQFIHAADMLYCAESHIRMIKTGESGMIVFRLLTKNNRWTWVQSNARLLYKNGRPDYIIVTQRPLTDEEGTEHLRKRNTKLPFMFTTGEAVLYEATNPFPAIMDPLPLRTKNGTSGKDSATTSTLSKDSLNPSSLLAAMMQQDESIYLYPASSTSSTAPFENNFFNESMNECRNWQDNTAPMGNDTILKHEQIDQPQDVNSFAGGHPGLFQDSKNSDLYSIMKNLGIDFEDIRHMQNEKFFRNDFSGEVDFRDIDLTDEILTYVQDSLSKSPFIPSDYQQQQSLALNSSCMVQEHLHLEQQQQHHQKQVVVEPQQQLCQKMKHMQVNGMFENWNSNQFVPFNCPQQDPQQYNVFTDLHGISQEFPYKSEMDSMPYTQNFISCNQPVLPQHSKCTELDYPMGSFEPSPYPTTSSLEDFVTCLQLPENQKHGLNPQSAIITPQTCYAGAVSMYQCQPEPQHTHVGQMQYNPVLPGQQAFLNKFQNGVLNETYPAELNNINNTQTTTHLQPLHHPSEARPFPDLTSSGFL

For the compound `Cc1cc([N+](=O)[O-])ccc1N`, in assay [1], the Potency is 53.8 µM (active). Besides, the Potency entry in assay [2], in assay [3] and in assay [4] was “inactive” throughout.

In the case of `CC1=CC[C@@H]2C[C@H]1C2(C)C`, the Potency result in assay [1] and in assay [5] was “inactive” each time. Also, the compound was called inactive in assay [6]. Besides, the activity change, negative = cytotoxicity in assay [2] is -33.5% [at 13.2 µM]; in assay [4] it was -3.23% [at 13.2 µM]. Also, the activation in assay [3] was -11.5% [at 18.1 µM]. Moreover, in assay [7], the viability change, negative = cytotoxic is -20.1% [at 18.1 µM].

For the compound `SCCc1cnccn1`, the Potency result in [1], in [5], in assay [8], in assay [2] and in [7] was “inactive” throughout.

`BrC(Br)C(Br)Br`: the Potency result in assay [1], in assay [5], in [2], in assay [3], in assay [7] and in assay [9] was “inactive” throughout. Further, the compound was called inactive in assay [6].

`CC(C)OC(=O)c1ccccc1C(=O)OC(C)C`: the Potency entry in assay [1], in [5], in assay [2], in [3], in [7] and in assay [4] was “inactive” throughout. In addition, in assay [9], the Potency entry was “inactive”. The compound was called inactive in assay [6].

Consider `C=C(C)C(=O)OCCC(F)(F)C(F)(F)C(F)(F)C(F)(F)C(F)(F)C(F)(F)F`, for which the Potency entry in [1], in [5], in assay [2], in [3], in [7] and in [4] was “inactive” in each case. In addition, the Potency result in assay [9] is “inactive”. Moreover, the call in assay [6] was inactive.

For the compound `CCCCOC(=O)CCCCC(=O)OCCCC`, the Potency entry in assay [1], in assay [5], in [2], in assay [3], in assay [7] and in assay [4] was “inactive” throughout. Besides, in assay [9], the Potency result was “inactive”. Further, the outcome in assay [6] was inactive.

Regarding `Cc1c[nH]c2ccccc12`, the Potency result in assay [1], in [5], in [2], in assay [4] and in assay [9] was “inactive” in each case. Further, in [6], the result was inactive.

As to `Nc1cccc2c(N)cccc12`, the Potency entry in [1] and in [4] was “inactive” in each case. The call in assay [6] was inactive.

Consider `CNC1CCCN(c2c(F)cc3c(=O)c(C(=O)O)cn(C4CC4)c3c2OC)C1` (centres undefined), for which the Potency entry in [1], in assay [5], in assay [8], in [2], in assay [3] and in assay [7] was “inactive” throughout. Moreover, the Potency entry in assay [4] and in [9] was “inactive” in each case.

Consider `CC1CCCO1` (centres undefined), for which the Potency entry in [1], in assay [5], in [2], in assay [7], in assay [4] and in assay [9] was “inactive” throughout. For the same compound, the call in [6] was inactive.

Turning to `CCCCCCCCCCCC(=O)OCC(O)CO` (centres undefined), the Potency result in assay [1], in [5], in [2], in assay [3] and in assay [7] was “inactive” in each case.

With `CCCCCC`, the Potency result in assay [1], in assay [5], in assay [2], in assay [3], in assay [7] and in assay [4] was “inactive” in each case. The Potency result in [9] was “inactive”.

Consider `CCCc1nc2c(C)cc(-c3nc4ccccc4n3C)cc2n1Cc1ccc(-c2ccccc2C(=O)O)cc1`, for which the Potency entry in assay [1], in [5], in [2], in [7], in assay [4] and in [9] was “inactive” each time. In addition, the Potency in assay [3] was 26.6 µM (active).

`Cc1cccc2sc(N)nc12`: the Potency entry in assay [1], in [5], in [2], in [7] and in assay [9] was “inactive” in each case.

For the compound `Cc1ccc2nc(N)[nH]c(=O)c2c1Sc1ccncc1`, the Potency entry in assay [1], in [2], in assay [7], in [4] and in [9] was “inactive” throughout.

In the case of `Oc1ccc2c(c1)Cc1ccccc1-2`, the Potency entry in [1], in [5], in [2], in assay [7], in [4] and in assay [9] was “inactive” each time. Besides, the Potency in assay [3] is 34.4 µM (active).

As for `CSCC[C@H](NC(=O)[C@H](Cc1c[nH]c2ccccc12)NC(=O)CCNC(=O)OC(C)(C)C)C(=O)N[C@@H](CC(=O)O)C(=O)N[C@@H](Cc1ccccc1)C(N)=O`, the Potency entry in [1], in assay [5], in assay [8], in assay [2], in assay [3] and in [4] was “inactive” throughout. For the same compound, in assay [9], the Potency entry was “inactive”.

For the compound `O=[N+]([O-])c1ccc2ncccc2c1`, the Potency entry in assay [1], in [5], in [2], in assay [3], in assay [7] and in assay [4] was “inactive” throughout. Also, the Potency entry in assay [9] is “inactive”. Moreover, in [6], the call was inactive.

Consider `CCCOC(=O)c1c(Cl)c(Cl)c(Cl)c(Cl)c1C(=O)OCCC`, for which the Potency entry in [1], in assay [5], in [4] and in assay [9] was “inactive” each time. Also, the compound was classed as inactive in assay [6].

Regarding `[Cl][Nd]([Cl])[Cl]`, the Potency entry in assay [1], in assay [5], in [2], in [7], in [4] and in assay [9] was “inactive” throughout. Further, the result in assay [6] was inactive.

Consider `O=C(O)CCC(=O)c1ccc(-c2ccccc2)cc1`, for which the Potency result in assay [1], in assay [5], in [8], in assay [2], in [3] and in assay [7] was “inactive” in each case. Further, the Potency entry in assay [9] was “inactive”.

As for `CC(CN(CCN(CC(C)OCCO)CC(C)OCCO)CC(C)OCCO)OCCO` (centres undefined), the Potency result in assay [1], in assay [5], in assay [4] and in assay [9] was “inactive” throughout. The Potency in [2] was 37.5 µM (active); in [7], 33.1 µM (active).

For the compound `Cc1ccccc1S(N)(=O)=O`, the Potency entry in assay [5], in assay [2], in assay [4] and in assay [9] was “inactive” throughout.

`Cc1oc(=O)oc1COC(=O)[C@@H]1N2C(=O)[C@@H](NC(=O)[C@H](N)c3ccccc3)[C@H]2SC1(C)C`: the Potency result in assay [8], in assay [2], in [3], in assay [4] and in assay [9] was “inactive” throughout.

As for `CCCCOCCOC(=O)c1cccnc1`, the Potency entry in assay [8], in [2], in assay [3], in assay [7], in assay [4] and in [9] was “inactive” each time.

Take `COC1CCC=CO1` (centres undefined): the Potency result in assay [10], in assay [5], in assay [2], in [3], in assay [7] and in [4] was “inactive” in each case. Further, the Potency entry in assay [9] is “inactive”.

For the compound `C=C(C)c1ccccc1`, the Potency entry in assay [5], in assay [2], in [3], in assay [4] and in [9] was “inactive” each time.

Source of the values: PubChem BioAssay (Tox21).
